The supplement of paper PMC9337992
± gives the standard deviation of the averaged measurements.

test system: MDAMB468; test: cell proliferation (confluence) relative to DMSO control; higher = less growth inhibition; conditions: 5 uM; 6 d
Method: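 Epigenetic chemical probe screen: 15 TNBC cell lines, 500 cells per well in 384-well plates, treated with 5 uM of each of 36 SGC probes for 6 d. Confluency was imaged by IncuCyte ZOOM and normalised to DMSO control wells. Four replicate wells per compound.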

Row | SMILES | cell proliferation [%]
1 | O=C(O)CNC(=O)c1c(O)c2ccccc2n(Cc2ccccc2)c1=O | 77.3 ± 4.1
2 | c1ccc([C@@H]2C[C@H]2NC2CCNCC2)cc1 | 79 ± 12
3 | COc1cc(C(=O)N2CC[C@@H](O)[C@@H](N)C2)cc2nc(-c3cc4ccccc4n3CC3CC3)n(C)c12 | 45.6 ± 5
